A number with no mark means an inactive call. Active and inactive are the calls of the source. Calls come from the whole dose curve; as a rule, active = well fitted curve in the direction sought with a large enough effect in the repeat runs; inconclusive = weak or mixed curves; inactive = flat fitted curve, though single readings scatter.
assay: qHTS assay to test for compound auto fluorescence at 590 nm (red) in HEK293 cell free culture (AID 720683); conditions: cell-free medium autofluorescence, Ex540/Em590 red; series mostly up to 91.3 µM; fluorescence, % of fluorescent control: at the top concentration
Excerpt: U.S. Tox21 Program National Center for Advancing Translational Sciences [NCATS] NIH Chemical Genomics Center [NCGC] U.S. Environmental Protection Agency [EPA] National Institutes of Environmental Health Sciences [NIEHS] National Toxicology Program [NTP] U.S. Food and Drug Administration [FDA] Tox21 Assay Overview: Compound auto fluorescence often interferes with screening of the compound library against various biological targets and signaling pathways. Some of these compounds may have fluorophoric properties. Such properties may interfere with the assay outputs resulting in false positives and/or negatives. To decrease such complications and ensure the compound activities are relevant in terms of biological response, the Tox21 10K compound library was screened for auto fluorescence. From the fluorophores used as reporter signals in our screening assays, the auto fluorescence equivalencies of compounds against three fluorophores have been evaluated: Triamterene, Fluorescein and Rose Bengal sodium for blue, green and red fluorescence, respectively. The fluorescence intensities were measured using Excitation/Emission wavelengths at 405/460nm, 485/535nm and 540/590nm for blue, green and red labels, respectively. This assay includes the red fluorescence data.
Tox21 Assay Protocol Summary: 5 uL of culture medium (DMEM containing 10% FBS) per well was dispensed into black wall/clear bottom 1536-well plates using a Multidrop Combi Dispenser (ThermoFisher Scientific, Waltham, MA). After 23 nL compound or DMSO vehicle was transferred into assay plate by a pintool work station (Kalypsys, San Diego, CA), fluorescence intensities in the assay plates were measured by an Envision (PerkinElmer, Shelton, CT) plate reader using three labels for measuring blue, green and red fluorescence at […] 460, 535 and 590nm respectively.
% is set by controls: 0 for no effect and ±100 for the full control effect.

| Structure (SMILES) | fluorescence, % of fluorescent control | outcome |
| --- | --- | --- |
| Cc1cc(O)c2c(c1)C(=O)c1cccc(O)c1C2=O | 0.0805% [at 46 µM] |  |
| N#CCCOCCOCCC#N | 0.0691% |  |
| CC(C)(CO)[C@@H](O)C(=O)NCCCO | -0.0477% [at 46 µM] |  |
| CC(C)SCc1ccco1 | -0.347% [at 46 µM] |  |
| CCCCCCCC/C=C\CCCCCCCC(=O)OC[C@@H](O)[C@H]1OC[C@H](O)[C@H]1O |  | inactive |
| CCOC(=O)CCCCCCCCC(=O)OCC | 0.491% |  |
| COc1cccc2sc(N)nc12 | 0.03% |  |
| COc1ccc(/C=N/NC(=O)c2ccncc2)cc1OC | -0.511% [at 46 µM] |  |
| CC(=O)OC(C)(C)Cc1ccccc1 | -0.494% |  |
| CC(C)COC(=O)CCCCC(=O)OCC(C)C | 0.169% |  |
| CC1CCC(C(C)(C)S)C(=O)C1 (stereo not given) | -0.0094% |  |
| O=P(O)(O)OCC(O)CO (stereo not given) | -0.0117% [at 46 µM] |  |
| CCN(CCO)c1cccc(C)c1 | -0.0376% |  |
| Oc1ccccc1Cc1ccccc1O | 0.0684% |  |
| Cn1c(=O)c2c(ncn2CC2OCCO2)n(C)c1=O | -0.697% [at 46 µM] |  |
| O=c1cc(O)c(Cl)c[nH]1 | -0.594% [at 46 µM] |  |
| C=COCCOCCOC=C | -0.152% |  |
| C=C(C)C(=O)OC1CC(C)CC(C)(C)C1 (stereo not given) | 0.0523% |  |
| Cc1nc2ccccc2c(=O)o1 | -0.0353% |  |
| C[N+](C)(C)CC(O)CCl (stereo not given) | -0.473% |  |

| Structure (SMILES) | fluorescence, % of fluorescent control | outcome |
| --- | --- | --- |
| CCCCCCCCCCCCC | 0.139% |  |
| CCC1COC(=O)O1 (stereo not given) | -0.0801% |  |
| Cc1nc([N+](=O)[O-])cn1-c1ccc([N+](=O)[O-])cc1 | 0.062% [at 46 µM] |  |
| CN(C)CCCNCCC#N | -0.211% |  |
| CCCO | -0.293% |  |
| NC(Cc1c[nH]c2ccccc12)C(=O)O (stereo not given) | -0.0228% [at 46 µM] |  |
| NS(=O)(=O)c1ccc(Cl)c(S(N)(=O)=O)c1 | -0.0252% [at 46 µM] |  |
| C[CH2][Ge]([Cl])([CH2]C)[CH2]C | 0.0284% [at 95.7 µM] |  |
| NC(=O)NC(=O)Cc1ccccc1 | -0.0551% [at 46 µM] |  |
| CCC(=O)OCCC(C)CCC=C(C)C (stereo not given) | 0.0382% |  |
| F[Si-2](F)(F)(F)(F)F |  | inactive |
| CC(C)CCCC(C)CC=O (stereo not given) | 0.166% |  |
| C=C[C@@H](C)CCC=C(C)C | 0.0794% |  |
| O=C(O)Cc1cccc(-c2cc(CCCCCCc3ccc(O[C@H]4O[C@H](CO)[C@@H](O)[C@H](O)[C@@H]4O)c(-c4cccc(CC(=O)O)c4)c3)ccc2O[C@H]2O[C@H](CO)[C@@H](O)[C@H](O)[C@@H]2O)c1 | 0.314% [at 46 µM] |  |
| Nc1ccc(S(=O)(=O)NC(=O)c2ccccc2)cc1 | -0.201% [at 18.6 µM] |  |
| O=c1[nH]c(=O)c2ccccc2o1 | -0.107% [at 46 µM] |  |
| O=S(=O)(O)SSS(=O)(=O)O | -0.161% |  |
| Cc1cccc(NC(=S)N(C)C)c1 | 0.114% |  |
| CCOc1ccc(NC(=O)OC(C)C)cc1OCC | 0.0262% |  |
| O=C(O)/C=C/c1ccccc1 |  | inactive |

From PubChem BioAssay (Tox21)
